Compound activity deposited in PubChem by National Center for Advancing Translational Sciences (NCATS).
D2 ag-1 = Beta-Arrestin HTS for Positive Allosteric Modulators of the Human D2 Dopamine Receptor: Agonists. D(2) dopamine receptor (Homo sapiens), P14416. DiscoveRx PathHunter D2 beta-arrestin, luminescence, 90 min; 100% = 57 uM dopamine signal. activation, % (test concentration not listed). 0.084% of 360,000 active. AID 624465, 2012; in the data active = activation above about 40%
Target sequence (P14416 whole entry, looked up): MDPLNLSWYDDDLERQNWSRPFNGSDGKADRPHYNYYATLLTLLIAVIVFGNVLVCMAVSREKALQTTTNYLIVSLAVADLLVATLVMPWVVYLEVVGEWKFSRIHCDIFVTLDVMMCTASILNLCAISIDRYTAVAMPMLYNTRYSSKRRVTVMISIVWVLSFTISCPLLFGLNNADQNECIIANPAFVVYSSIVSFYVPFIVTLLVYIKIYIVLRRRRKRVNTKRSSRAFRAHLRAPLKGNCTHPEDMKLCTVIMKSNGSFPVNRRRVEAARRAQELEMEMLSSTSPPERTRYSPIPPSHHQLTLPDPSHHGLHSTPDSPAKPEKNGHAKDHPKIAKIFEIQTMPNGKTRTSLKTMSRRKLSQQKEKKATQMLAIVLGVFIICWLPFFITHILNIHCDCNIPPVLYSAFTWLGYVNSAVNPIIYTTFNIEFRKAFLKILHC
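DiscoveRx PathHunter D2 beta-arrestin cells (2,100/well) attached overnight, then compound-stimulated 90 min at 37 C in HBSS/10 mM HEPES/0.1% Tween-20 buffer; beta-galactosidase complementation read by luminescence after 1 h at ambient temperature. Dopamine 57 uM final (EC100) as control.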
D2 ag-2 = HTS Assay for Allosteric Agonists of the Human D2 Dopamine Receptor: Primary Screen for Agonists; HEK293 T-REx D2 cells, calcium flux agonist mode; activation, % at 2 µM; 0.53% of 340,000 active; AID 485358, 2010;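 active = activation over 3 SD above normal in the single-dose calcium agonist read, cut at about 30% in these data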; note: 0% is about no effect
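Calcium-flux readout, 1 cycle/sec over 180 s following compound pin transfer, in inducible HEK293 Trex D2 cells (force-coupled); dopamine controls included. Positive calcium responses during this window marked compounds as potential agonists.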
D2 antag = HTS Assay for Allosteric Antagonists of the Human D2 Dopamine Receptor: Primary Screen for Antagonists; D(2) dopamine receptor (Homo sapiens), P14416; HEK293 TREx D2 cells, calcium flux, dopamine EC80; inhibition, % at 10 µM; 2% of 340,000 active; AID 485344, 2010; in the data active = inhibition above about 30%; inactive = below that, where a call was filed; note: 0% is about no effect
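Overnight-induced (tetracycline, 30 C) HEK293 T-REx cells carrying force-coupled D2 receive a no-wash calcium dye, then compound, then EC80 dopamine at 180 s; signals are read kinetically throughout.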
D2 PAM-1 = HTS Assay for Positive Allosteric Modulators of the Human D2 Dopamine Receptor: Primary Screen for Potentiators; HEK293 T-REx D2, calcium flux, EC20 dopamine potentiation; D(2) dopamine receptor (Homo sapiens), P14416; AID 485347, 2010; potentiation, % at 10 µM; 0.34% of 340,000 active;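 active = potentiation over 3 SD above the plate norm, cut at about 30% in these data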; note: 0% is about no effect
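Potentiation of an EC20 dopamine calcium response is measured in a force-coupled, tetracycline-inducible Hek293 Trex D2 line. Compound-only kinetic reads over 180 s flag agonists before dopamine addition.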
D2 PAM-2 = Beta-Arrestin HTS for Positive Allosteric Modulators of the Human D2 Dopamine Receptor: Potentiators. D(2) dopamine receptor (Homo sapiens), P14416. DiscoveRx D2 beta-arrestin cells, luminescence, 90 min; 100% = 57 uM dopamine signal. potentiation, % (no concentration beside the values). 0.23% of 360,000 active. AID 624464, 2012; in the data active = potentiation above about 50%
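D2 cells co-treated with compound plus 50 nM dopamine (EC20) for 90 min at 37 deg C to detect potentiation. Beta-arrestin recruitment was read as enzyme-fragment luminescence after 1 h at ambient temperature. Full response was set by 57 uM dopamine.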
* hit, by the source's call; ? = inconclusive; nt = not tested or not shown. An excerpt weighted towards active compounds, which were near 2.4% of everything screened.

SMILES | D2 ag-1 | D2 ag-2 | D2 antag | D2 PAM-1 | D2 PAM-2
Cc1ccc(NC(=O)Nc2cc(S(=O)(=O)N(C)C)ccc2C)cc1 | -6.1 | -1.8 | 37.0* | -27.9 | -3.8
O=C(NCc1ccccc1C(F)(F)F)C1CC(c2cc(C(F)(F)F)cc(C(F)(F)F)c2)=NO1 (stereo not drawn) | 2.5 | 0.1 | 7.7 | 3.3 | 6.4
COc1cccc(CC2(CO)CCCN(Cc3ccc(CN4CCCCC4)s3)C2)c1 (stereo not drawn) | -5.2 | -0.5 | 39.6* | -18.0 | -19.3
O=C1C2CCCN2C(c2ccccc2)N1c1nccs1 (stereo not drawn) | -0.5 | 0.1 | 66.8* | 1.2 | -1.1
CCOc1ccc(/C=C/c2nc(C#N)c(N(C)C)o2)cc1 | nt | -0.6 | nt | -0.5 | nt
CCOC(=O)CNC(=O)CSc1nnc(-c2ccco2)n1Cc1ccco1 | 1.0 | -0.5 | 2.9 | -0.1 | -6.5
Brc1ccc(Oc2ncc(CN3CCOCC3)s2)cc1 | -0.7 | -0.1 | 7.3 | -3.0 | -25.9
NNc1nc(-c2ccccc2Cl)nc2sc3c(c12)CCCC3 | ? | 0.3 | -6.5 | 12.7 | 53.2*
COc1cc([N+](=O)[O-])ccc1NC(=O)CCN1C(=O)C2C3CCC(C3)C2C1=O (stereo not drawn) | 4.5 | nt | nt | nt | -21.4
C=CCC1(O)C(=O)N2C(=C1C(=O)N1CCOCC1)c1ccccc1CC2(C)C (stereo not drawn) | -2.1 | 0.6 | 44.8* | -6.7 | -6.1
COCCCNS(=O)(=O)c1ccc2c(c1)OCCO2 | -1.9 | -0.2 | 34.4* | 2.9 | -4.9
CN(c1ccc(F)cc1)S(=O)(=O)c1ccc(Cl)c(C(=O)NCC2CCCO2)c1 (stereo not drawn) | -3.3 | -0.2 | 5.8 | 31.6* | -2.0
COc1ccc(OC)c(CCNC(=O)c2ccc3c(c2)N(Cc2ccc(C)cc2)CCS3)c1 | nt | 0.5 | nt | -11.3 | nt
Cc1cc2nnc(SCC(=O)N3C(C)CCCC3C)n2c(N)n1 (stereo not drawn) | -2.4 | 0.9 | 30.4* | 36.5* | -0.7
O=c1nc2s/c(=C\c3ccco3)c(=O)n2nc1Cc1ccc(F)cc1 | -0.4 | 1.0 | 35.3* | 6.2 | -7.6
CCc1ccc(C2(O)CC(C(F)(F)F)=NN2C(=O)Cc2ccc([N+](=O)[O-])cc2)cc1 (stereo not drawn) | -3.4 | -0.2 | 32.8* | -4.8 | -12.5
CCc1cc(C(=O)OC)c(NC(=O)CC2SC(N)=NC2=O)s1 (stereo not drawn) | -5.4 | -0.7 | 31.0* | 8.8 | -2.9
COc1ccc(/C=C/C(=O)Nc2nc(-c3cccs3)ns2)cc1OC | nt | 1.2 | nt | 6.7 | nt
C=CCOc1ccccc1CN1CCC(Cc2ccccc2)CC1 | -3.0 | -0.5 | 30.7* | -11.9 | -14.9
COc1ccc(N2CCN(CCCNC(=O)CCC(=O)N3CCOc4ccc(Cl)cc43)CC2)cc1 | -6.1 | -0.2 | -4.4 | -27.1 | -38.8
Cc1ccc2c(c1)-c1c(cnc3cc(-c4ccc(F)cc4)nn13)CO2 | nt | 0.5 | nt | 12.1 | nt
Cc1ccccc1OCCN1C(=O)C(=O)c2cccc(C)c21 | -17.4 | 1.5 | -1.0 | 2.3 | -66.5
Cc1cccc2c1-c1sc(C(=O)NCCc3ccc(Cl)cc3)cc1CO2 | nt | 0.5 | nt | -20.2 | nt
O=C1CC(N2CCN(c3ccccc3)CC2)C(=O)N1c1ccc2c(c1)OCCO2 (stereo not drawn) | -2.9 | 0.4 | 37.9* | -5.9 | -16.4
Cc1ccc2c(c1)C(c1ccc(F)cc1)N(C(=O)COc1ccc(Cl)cc1Cl)CC(=O)N2 (stereo not drawn) | nt | 0.7 | nt | 9.3 | nt
O=C(NCc1ccco1)c1ccc2c(c1)C(=O)c1ccccc1-2 | 2.6 | -1.9 | 30.0* | 13.8 | -6.9
CCc1cc(=O)oc2cc(C)cc(OCC(=O)N3CCC(C(=O)NC(C)C)(c4ccccc4)CC3)c12 | 3.8 | 0.7 | 53.1* | -13.0 | 3.1
COC(=O)CN(C)C(=O)c1cccc(OC2CCN(S(=O)(=O)N(C)C)CC2)c1 | 2.6 | 1.2 | -2.0 | 14.1 | -2.4
COC(=O)C1Sc2[nH]c(=O)sc2C2c3ccccc3OC(=O)C12 (stereo not drawn) | 2.5 | -0.5 | -5.4 | 23.0 | -8.8
